The list is not random: actives were taken first. Their share in the collection is about 2.6%.
NFkB binder: binders of human NF-kappa-B p105. P19838. Small molecule microarray, anti-His fluorescence binding. calls only. 17,000 tested, 1.3% active. AID 624139;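 active = spot fluorescence over background significantly raised, with a chance value under 7% in all four replicate spots of the compound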;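 also: probe protein is his-tagged human p50 processed subunit at 1 µg/ml; raw spot fluorescence signals with no normalization applied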
Myc binder: c-Myc (human) binding | small molecule microarray, His-c-Myc binding, anti-His fluorescence | calls only | 17,000 tested, 1.5% active;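 active = spot fluorescence over background with P-value below 7% in all four replicate spots, showing protein binding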;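 also: score is binary with 100 for all four spots passing and 0 otherwise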
Target sequence (P01106 whole entry, looked up): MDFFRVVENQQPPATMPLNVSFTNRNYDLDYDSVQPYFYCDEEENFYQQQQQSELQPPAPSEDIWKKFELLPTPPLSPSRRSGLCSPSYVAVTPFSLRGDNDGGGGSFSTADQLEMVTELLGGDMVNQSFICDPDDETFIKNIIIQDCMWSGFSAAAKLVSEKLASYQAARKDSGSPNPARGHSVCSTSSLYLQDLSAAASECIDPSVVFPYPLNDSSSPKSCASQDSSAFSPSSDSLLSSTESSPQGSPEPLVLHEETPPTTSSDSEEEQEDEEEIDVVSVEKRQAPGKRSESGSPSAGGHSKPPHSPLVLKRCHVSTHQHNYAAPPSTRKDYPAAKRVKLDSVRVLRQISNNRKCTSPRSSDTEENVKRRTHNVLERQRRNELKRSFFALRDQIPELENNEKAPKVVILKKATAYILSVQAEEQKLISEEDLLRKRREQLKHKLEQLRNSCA
p53 PUMA act: restores mutant p53 pathway signaling in SW480 cells; SW480 PUMA-promoter luciferase, p53 mutant reactivation; activation, % at 9.98 µM; 28,000 tested, 1.5% active; in the data active = activation above about 52%
p53 mut binder: mutant p53 (human) binding; small molecule microarray binding, anti-GST fluorescence; calls only; 17,000 tested, 0.4% active; AID 624136;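 active = compounds whose four printed spots each glow above background more than chance allows, each with a p-value under 7%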
STAT3 SMM: binders of human STAT3. P40763. Small molecule microarray, His-STAT3 binding, anti-His fluorescence. calls only. 17,000 tested, 0.2% active;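 active = compounds whose four printed spots each show fluorescence over background unusually high for their array block, chance value under 7%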
Numbers without * were called inactive.

What do the screens show for `COc1ccc2oc(-c3cccc(NC(=O)COc4ccc(Cl)cc4)c3)nc2c1`?
p53 PUMA act: 91*

How did COc1cc(OC)cc(-c2nnc(SCC(=O)Nc3sc4c(c3C#N)CCCC4)o2)c1 do in these assays?
p53 PUMA act: 6

What do the screens show for `Cc1ccc(-c2nnc(SCc3ccccc3C#N)n2-c2ccccc2)cc1Cl`?
p53 PUMA act: 84*

How did CCCc1ccc(-c2cc(C(=O)NCc3cccnc3)c3ccccc3n2)cc1 do in these assays?
p53 PUMA act: 106*

Results for Cc1cc(OCC(=O)Nc2cccc(-c3nc4ccccc4o3)c2C)cc(C)c1Cl ?
p53 PUMA act: -4

How did C#CCNC(=O)C1=C[C@@H](c2ccccc2)C[C@@H](OCc2ccc(CO)cc2)O1 do in these assays?
NFkB binder: inactive; Myc binder: inactive; p53 mut binder: inactive; STAT3 SMM: inactive

What do the screens show for `O=C(CC1(O)C(=O)Nc2ccc(Cl)cc21)c1ccccn1` (stereo unspecified)?
NFkB binder: inactive; Myc binder: inactive; p53 PUMA act: -13; p53 mut binder: inactive; STAT3 SMM: inactive

How did O=C(CSc1nnc(-c2cnccn2)n1-c1ccccc1)Nc1cc(C(F)(F)F)ccc1Cl do in these assays?
p53 PUMA act: -8

Results for COc1ccc(S(=O)(=O)N(C)C[C@H]2Oc3ccc(NC(=O)C4CC4)cc3C(=O)N([C@H](C)CO)C[C@H]2C)cc1 ?
NFkB binder: inactive; Myc binder: inactive; p53 PUMA act: -21; p53 mut binder: inactive; STAT3 SMM: inactive

How did COC(=O)C(CC#Cc1ccc2c(c1)[C@]1(C(=O)N2)[C@H](C(=O)N2CCN(c3ncccn3)CC2)[C@H]2C(=O)O[C@H](c3ccccc3)[C@H](c3ccccc3)N2[C@@H]1c1ccc(OCCO)cc1)C(=O)OC do in these assays?
NFkB binder: active; Myc binder: inactive; p53 mut binder: inactive; STAT3 SMM: inactive

Results for [N-]=[N+]=NCc1ccccc1C[C@@]1(C(=O)N2CCCCC2)N=C(c2ccc(OCCCO)cc2)O[C@@H]1c1ccccc1 ?
NFkB binder: inactive; Myc binder: inactive; p53 mut binder: inactive; STAT3 SMM: active

How did COCCNC(=O)c1cc(-c2cccnc2)nc2ccc(Br)cc12 do in these assays?
NFkB binder: inactive; Myc binder: inactive; p53 PUMA act: 12; p53 mut binder: inactive; STAT3 SMM: inactive

Results for COc1ccc(-c2nc3ccccc3s2)cc1NC(=O)COc1ccccc1[N+](=O)[O-] ?
p53 PUMA act: 28

What do the screens show for `CC(C)(C)c1ccc(C(=O)NCCNc2ccccc2[N+](=O)[O-])cc1`?
p53 PUMA act: 114*

What do the screens show for `CC(=O)c1ccc(NC(=O)CSc2nccn2C)cc1`?
p53 PUMA act: 93*

How did COc1cc2c(cc1OC)CN(C(=O)[C@@H]1[C@H]3C(=O)O[C@H](c4ccccc4)[C@H](c4ccccc4)N3[C@H](c3ccccc3OCCO)[C@@]13C(=O)Nc1ccc(C#CCNC(N)=O)cc13)CC2 do in these assays?
NFkB binder: active; Myc binder: inactive; p53 mut binder: inactive; STAT3 SMM: inactive

Results for C[C@H]1CN([C@@H](C)CO)C(=O)c2cc(NC(=O)Nc3ccc4c(c3)OCO4)ccc2O[C@H]1CN(C)Cc1ccc(C(F)(F)F)cc1 ?
NFkB binder: inactive; Myc binder: inactive; p53 PUMA act: -6; p53 mut binder: inactive; STAT3 SMM: inactive

Results for COc1cc2c(cc1NC(=O)CSc1nnc(N)s1)oc1ccccc12 ?
NFkB binder: inactive; Myc binder: inactive; p53 PUMA act: 117*; p53 mut binder: inactive; STAT3 SMM: inactive

How did C[C@H](CO)N1C[C@H](C)[C@H](CN(C)C(=O)Nc2cccc3ccccc23)Oc2ccc(NC(=O)Nc3cccc4ccccc34)cc2CC1=O do in these assays?
NFkB binder: inactive; Myc binder: inactive; p53 PUMA act: 0; p53 mut binder: inactive; STAT3 SMM: inactive

What do the screens show for `O=C1c2ccccc2C2CC(c3cc(Cl)ccc3Cl)=NN12` (stereo unspecified)?
p53 PUMA act: 79*

Results for O=C(COc1ccc(Br)cc1)Nc1cccc(-c2nc3ncccc3o2)c1 ?
p53 PUMA act: 73*

How did Cc1ccc(NC(=O)CN(c2cccc(F)c2)S(C)(=O)=O)cc1Cl do in these assays?
p53 PUMA act: 0

How did COc1ccc(OC)c(S(=O)(=O)N2CCC(C(=O)Nc3ccccc3SC)CC2)c1 do in these assays?
NFkB binder: inactive; Myc binder: inactive; p53 PUMA act: -4; p53 mut binder: inactive; STAT3 SMM: inactive

How did Cc1nnc(SCc2nc(N)nc(Nc3ccc4ccccc4c3)n2)s1 do in these assays?
p53 PUMA act: 97*

How did COc1ccc(C#Cc2ccc3c(c2)[C@]2(C(=O)N3)[C@H](C(=O)N3CCc4cc(OC)c(OC)cc4C3)[C@H]3C(=O)O[C@H](c4ccccc4)[C@H](c4ccccc4)N3[C@@H]2c2ccc(OCCO)cc2)cc1 do in these assays?
NFkB binder: active; Myc binder: inactive; p53 mut binder: inactive; STAT3 SMM: inactive

How did CCCN(C)C[C@H]1OCCCC[C@@H](C)Oc2ccc(NS(=O)(=O)c3ccc(OC)cc3)cc2C(=O)N([C@H](C)CO)C[C@H]1C do in these assays?
NFkB binder: inactive; Myc binder: inactive; p53 PUMA act: -11; p53 mut binder: active; STAT3 SMM: inactive

What do the screens show for `CCC(=O)Nc1ccc(Cl)c(NC(=O)COc2ccccc2C)c1`?
p53 PUMA act: 107*

What do the screens show for `C[C@@H]1CCCCO[C@@H](CN(C)Cc2ccccc2)[C@H](C)CN([C@H](C)CO)C(=O)c2cc(NC(=O)Nc3ccc4c(c3)OCO4)ccc2O1`?
NFkB binder: active; Myc binder: inactive; p53 PUMA act: -25; p53 mut binder: inactive; STAT3 SMM: inactive

Results for C[C@@H]1CN([C@H](C)CO)C(=O)c2cc(NC(=O)c3ccncc3)ccc2O[C@@H](C)CCCCO[C@@H]1CN(C)C(=O)Cc1ccccc1 ?
NFkB binder: inactive; Myc binder: inactive; p53 PUMA act: -17; p53 mut binder: inactive; STAT3 SMM: inactive

Results for CCCN(C)C[C@H]1OCCCC[C@@H](C)Oc2ccc(NS(=O)(=O)c3ccc(OC)cc3)cc2C(=O)N([C@H](C)CO)C[C@@H]1C ?
NFkB binder: inactive; Myc binder: inactive; p53 PUMA act: -3; p53 mut binder: inactive; STAT3 SMM: inactive

How did Cc1cc(C)c(C#N)c(SCC(=O)Nc2ccc(C(N)=O)cc2)n1 do in these assays?
p53 PUMA act: 105*

Results for CCOC(=O)c1ccc(NC(=O)CSc2nc3cc4ccccc4cc3[nH]2)cc1 ?
p53 PUMA act: -65

What do the screens show for `CS(=O)(=O)N(CC(=O)O)c1ccc(Cl)cc1`?
p53 PUMA act: -10

Results for COC(=O)C(CC#Cc1ccc2c(c1)[C@]1(C(=O)N2)[C@H](c2ccc(OCCO)cc2)N2[C@H](c3ccccc3)[C@H](c3ccccc3)OC(=O)[C@H]2[C@@H]1C(=O)N1CCN(c2ncccn2)CC1)C(=O)OC ?
NFkB binder: inactive; Myc binder: inactive; p53 mut binder: inactive; STAT3 SMM: inactive
